Source: PubChem BioAssay AID2673 (National Center for Advancing Translational Sciences (NCATS), 2010)
Inconclusive results are not listed. The source made the active and inactive calls. Calls come from the whole dose curve; as a rule, active = well fitted activation curve with a large enough effect; inconclusive = small, poorly fitted or top-dose-only effect; inactive = no such curve, though single readings can be large or run the other way.

Assay: qHTS Multiplex Assay to Identify Dual Action Probes in a Cell Model of Huntington: Cytoprotection confirmation (ATP)
Details: PC12 HttQ103 induced, ATP luminescence 40 h; series mostly up to 46.1 µM; cytoprotection, positive = protection: at the top concentration
How it was run: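 PC12 cells expressing ecdysone-inducible HTT exon 1 (Q103)-GFP, induced with 100 nM tebufenozide and exposed to compounds; cytoprotection read as cellular ATP by ATPlite luminescence.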

cytoprotection, positive = protection, inactive:
COc1ccc(-c2[nH]ncc2-c2ccc3c(c2)OCCO3)c(O)c1 -4.71%, Cn1nnnc1Sc1ncnc2scc(-c3cc4ccccc4o3)c12 -107%, C#CCN(C)CCCOc1ccc(Cl)cc1Cl 24.5%, Cc1noc(C)c1COC(=O)Cc1ccc(Cl)cc1 8.35%, Cn1nnnc1Sc1ncnc2scc(-c3ccc(Cl)cc3)c12 -97.3%, Cn1nnnc1Sc1ncnc2scc(-c3ccc4c(=O)ccoc4c3)c12 -107%, COc1cc(NC(=O)c2cc3nc(C)cc(C)n3n2)c(OC)cc1Cl -22.2%, Cn1nnnc1Sc1ncnc2scc(-c3cccc(N)c3)c12 3.36%, CCC(=O)OCCCCCCOc1ccc(C(=O)O)cc1 -1.38%, CC(=O)c1n[nH]nc1NC(=O)c1ccccc1 -12.5%, CN1C(=O)NC(NC(=O)c2cccs2)(C(F)(F)F)C1=O (configuration not stated) 8.42%, CC(=O)Oc1cccc(C(=O)O)c1OC(C)=O -18.4%, CC(=O)c1ccc(-c2csc3ncnc(Sc4nnnn4C)c23)cc1 -23.7%, COc1ccc2cc3cc(C(=O)N4CCN(c5ccccc5)CC4)oc3nc2c1 -12.8%, COc1ccccc1-n1nnnc1S(=O)(=O)Cc1ccc(Cl)cc1 10.7%, Cn1nnnc1Sc1ncnc2scc(-c3ccccc3C(F)(F)F)c12 -2.74%, C[C@]12CC[C@@H]3c4ccc(OC(=O)c5ccccc5)cc4CC[C@H]3[C@@H]1CC[C@@H]2O -43.4%, Cc1cc(C)nc(Sc2nc(C)nc3c2oc2ccccc23)n1 -2.25%, Cn1nnnc1Sc1ncnc2scc(-c3ccc(C(=O)OC(C)(C)C)cc3)c12 -75.7%, C=C(C)C(=O)OCCCCCCOc1ccc(C(=O)O)cc1 1.06%, Fc1cccc(Cl)c1Cn1nnc2c(-n3ccnc3)ncnc21 7.87%

Potency, active:
CC(=O)c1cccc(-c2csc3ncnc(Sc4nnnn4C)c23)c1 10 µM, Cn1nnnc1Sc1ncnc2scc(-c3cccc([N+](=O)[O-])c3)c12 25.1 µM, Cn1nnnc1Sc1ncnc2scc(-c3cccc(C(F)(F)F)c3)c12 14.1 µM, Cn1nnnc1Sc1ncnc2scc(-c3ccsc3)c12 11.2 µM, Cn1nnnc1Sc1ncnc2scc(-c3cccc4ccccc34)c12 8.91 µM, Cn1nnnc1Sc1ncnc2scc(-c3ccccc3C#N)c12 28.2 µM, Cn1nnnc1Sc1ncnc2scc(-c3cccc(C#N)c3)c12 12.6 µM, Cn1nnnc1Sc1ncnc2scc(-c3cccc(F)c3)c12 14.1 µM, Cn1nnnc1Sc1ncnc2scc(-c3ccccc3)c12 25.1 µM, Cn1nnnc1Sc1ncnc2scc(-c3ccc(F)cc3)c12 25.1 µM, Cn1nnnc1Sc1ncnc2scc(-c3ccccc3Cl)c12 31.6 µM
